Bead autofluor: compound fluorescence in toxin protease inhibitor counterscreen. hit rate 3.1% among 360,000. fluorescence intensity (test concentration not listed). compound autofluorescence counterscreen, microsphere flow cytometry; active compounds read high; in the data active means fluorescence intensity above about 16000; inconclusive means no clear call, values can overlap the other calls
FBA Mtb inh: Mtb fructose-bisphosphate aldolase inhibition | purified M. tuberculosis FBA, fluorescence read-out | inhibition, % at 1 µM | hit rate 2.3% among 360,000;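 further: 0% = vehicle and 100% = reference inhibitor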
BoNT-F LC inh: inhibitors of Botulinum neurotoxin F light chain protease; inhibition, % at 10 µM; AID 588497; Multiplex microsphere protease cleavage assay, flow cytometry; hit rate 0.22% among 360,000; in the data active means inhibition above about 35%, passing the limit was not always enough; inconclusive means no clear call, values can overlap the other calls; further: plate controls were buffer without enzyme for full effect and enzyme alone for no effect
Anthrax LF inh2: inhibitors of Bacillus anthracis lethal factor protease; P15917; multiplex microsphere protease cleavage assay, LF; inhibition, % at 10 µM; hit rate 0.12% among 360,000; in the data active means inhibition above about 30%; inconclusive means no clear call, values can overlap the other calls; further: plate controls were buffer without enzyme for full effect and enzyme alone for no effect
Target sequence (P15917 whole entry, looked up): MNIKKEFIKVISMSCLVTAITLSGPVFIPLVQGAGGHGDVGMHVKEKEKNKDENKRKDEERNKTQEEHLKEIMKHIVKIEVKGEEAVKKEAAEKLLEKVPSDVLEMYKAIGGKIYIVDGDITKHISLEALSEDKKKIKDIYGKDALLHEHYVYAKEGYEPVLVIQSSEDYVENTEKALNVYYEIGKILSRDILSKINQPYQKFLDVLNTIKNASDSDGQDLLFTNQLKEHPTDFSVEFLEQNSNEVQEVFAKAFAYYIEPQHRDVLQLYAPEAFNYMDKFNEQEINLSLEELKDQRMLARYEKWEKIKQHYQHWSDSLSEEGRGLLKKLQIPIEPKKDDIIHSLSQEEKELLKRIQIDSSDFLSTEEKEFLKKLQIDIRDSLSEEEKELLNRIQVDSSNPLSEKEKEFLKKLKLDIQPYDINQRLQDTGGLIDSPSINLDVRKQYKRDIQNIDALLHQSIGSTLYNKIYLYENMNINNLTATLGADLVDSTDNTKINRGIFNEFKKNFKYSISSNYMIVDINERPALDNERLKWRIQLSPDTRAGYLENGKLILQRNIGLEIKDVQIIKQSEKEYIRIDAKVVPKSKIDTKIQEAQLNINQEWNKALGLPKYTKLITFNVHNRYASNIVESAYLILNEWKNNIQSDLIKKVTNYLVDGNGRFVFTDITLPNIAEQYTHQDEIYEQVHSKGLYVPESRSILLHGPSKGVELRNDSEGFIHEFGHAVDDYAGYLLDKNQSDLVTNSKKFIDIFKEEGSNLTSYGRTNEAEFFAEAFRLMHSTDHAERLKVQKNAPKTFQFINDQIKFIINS
GDH-TPI counter-1: counter-screen for M. tuberculosis FBA inhibitors: GDH-TPI coupled enzymes | inhibition, % at 4.8 µM | hit rate 1.2% among 360,000 | GDH-TPI coupled enzyme counterscreen, NADH absorbance | AID 588335; in the data active means inhibition above about 30%;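 further: 0% = DMSO wells and 100% = wells lacking the enzyme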
BoNT A protease: inhibitors of Botulinum neurotoxin A light chain protease | hit rate 0.17% among 360,000 | AID 588499 | inhibition, % at 10 µM | multiplex microsphere protease substrate cleavage, flow cytometry; in the data active means inhibition above about 30%; inconclusive means no clear call, values can overlap the other calls; further: plate controls were buffer without enzyme for full effect and enzyme alone for no effect
Mtb FBA inh conf: confirmation of M. tuberculosis fructose-bisphosphate aldolase inhibitors | shares compounds with FBA Mtb inh | purified M. tuberculosis FBA, fluorescence read-out | inhibition, % at 1 µM | hit rate 78% among 5,600 | AID 651616;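 further: 0% = vehicle wells and 100% = reference inhibitor wells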
GDH-TPI counter-2: counter-screen for M. tuberculosis FBA inhibitors: GDH-TPI coupled enzyme inhibition | shares compounds with FBA Mtb inh | GDH-TPI coupled enzyme counterscreen, fluorescence | inhibition, % at 1 µM | hit rate 81% among 5,600; in the data active means inhibition above about 10%
GDH-TPI DR: counter-screen for M. tuberculosis FBA inhibitors: GDH-TPI dose response | shares compounds with FBA Mtb inh | GDH-TPI coupled enzyme assay, fluorescence, artifact counterscreen | IC50, µM | hit rate 79% among 170 | AID 652145; call rule not given here
The depositor's hits bear a star; ? = inconclusive; · = not tested or not shown; + = active, no number. This is a sample that favours compounds with a hit; in the whole collection about 6.6% have one here. Unless noted, no stated cut-off is given here; in the data, active means inhibition above about 27%; inactive means the rest.

SMILES	Bead autofluor	FBA Mtb inh	BoNT-F LC inh	Anthrax LF inh2	GDH-TPI counter-1	BoNT A protease	Mtb FBA inh conf	GDH-TPI counter-2	others
CCOC(=O)C1=C(COC(=O)c2cc(S(=O)(=O)N3CCOCC3)ccc2F)NC(=O)NC1C (centres undefined)	5166	1	-4	0	0	-9	·	·
COc1ccc2c(C)c(CC(=O)N3C[C@H]4C[C@@H](C3)c3cccc(=O)n3C4)c(=O)oc2c1OC	5277	30*	-4	0	21	0	-1	0
N#Cc1c(NC(=O)c2ccc(Br)o2)n(-c2ccccc2)c2nc3ccccc3nc12	4362	48*	-4	0	12	3	34*	25*
Cc1ccc2nc(SCC(=O)Nc3cc([N+](=O)[O-])ccc3F)[nH]c2c1	2147	0	-6	-1	-2	-1	·	·
O=C(COC(=O)c1ccc(S(=O)(=O)N2CCCCC2)cc1)Nc1ccccc1Cl	5931	4	6	-2	-3	0	·	·
CCc1ccc(NC(=O)CCCOc2cc(=O)n(C)c3ccccc23)cc1	3765	1	-2	-4	8	0	·	·
COc1ccc(OC)c(-c2c[n+](=O)c3c(n2[O-])CCCC3)c1	6716	-6	-2	-2	21	0	·	·
O=C1CC(NNC(=O)c2ccccc2)C(=O)N1 (centres undefined)	9541	1	12	-12	-2	0	·	·
CCn1c(N)c(C(N)=O)sc1=S	3254	-1	-5	-2	12	0	·	·
CSc1cccc(NC(=O)C2CCCN(S(=O)(=O)c3ccc(F)cc3)C2)c1 (centres undefined)	4597	-3	-11	-2	-1	0	·	·
COc1cccc(/C=C/c2nc(S(=O)(=O)c3ccccc3)c(N(C)C)o2)c1	5762	47*	9	-2	22	2	58*	44*
CCCn1ncc(CN2CCN(Cc3ccsc3)C(CCO)C2)c1C (centres undefined)	4609	2	-5	-5	12	1	·	·
COc1ccc(OC)c(C=NNC(=O)NN=Cc2cc(OC)ccc2OC)c1	3501	11	-7	-2	27	0	·	·
O=C(CNc1ccc(Br)cc1)NC(=O)NC1CCCCC1	7554	2	-20	-3	-6	-9	·	·
Cc1ccccc1CNC(=O)c1ccccc1NS(C)(=O)=O	3760	59*	2	-4	14	0	60*	51*
CN(C)c1ccc(-c2ccnc3c2CC(C)(C(=O)NCc2cccs2)O3)cc1 (centres undefined)	3807	40*	0	-3	19	0	32*	9	GDH-TPI DR=1*
CCC(=O)Nc1nnc(-c2ccncc2)s1	10319	43*	5	-4	-3	0	100*	89*
CN(C)c1ccc(/C=N/N=C(N)N)cc1[N+](=O)[O-]	4476	80*	-1	-9	30	0	198*	132*
COc1ccc2oc(C(=O)NCCN3CCOCC3)c(C)c2c1OC	6124	102*	-7	-1	11	-1	+	186*
COCc1cc(=O)n2[nH]c(-c3ccccc3)cc2n1	4924	33*	-29	-3	1	0	+	+
CC1(C)CC(=O)c2cc(OCC(=O)N3CCCCCC3)ccc2O1	14619	46*	20	-17	0	16	88*	95*
COC(=O)CSc1nnc([C@H](Cc2ccccc2)NC(=O)OC(C)(C)C)o1	2694	44*	0	-1	0	0	67*	64*
O=C(Nc1ccccc1)c1ccccc1N=Cc1cccc(O)c1	2104	41*	-6	1	8	0	51*	40*
Cc1ccc(-c2cc(C(F)F)nc(S(C)(=O)=O)n2)cc1	5049	34*	-3	-3	20	0	112*	86*
Cc1cc(=O)oc2cc(OCC(=O)OCC(=O)Nc3c(C)n(C)n(-c4ccccc4)c3=O)ccc12	4971	3	13	8	-1	2	·	·
Cc1ccc(C(CNC(=O)c2ccc(Br)o2)N2CCN(C)CC2)cc1 (centres undefined)	5519	0	-7	3	-7	1	·	·
N#CC1=C(C2CC2)CC(c2ccccc2)C(C#N)=C1N (centres undefined)	3678	33*	?	6	8	0	13	-4	GDH-TPI DR=>10
